POLK inh = inhibitors of human DNA polymerase kappa | purified Pol kappa, fluorescent DNA synthesis assay, 10 min | AID 588579 | 400,000 compounds, 0.53% hits | Q9UBT6 | Potency, µM (top dose mostly 107 µM), hits mostly inhibitors
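Readout: fluorescence, taken kinetically at 0 and 10 min. Conditions: 10 nM Pol kappa, 15 min RT compound preincubation, 50 nM substrate final. Controls: enzyme-free buffer wells.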
POLI inh = blocks human DNA polymerase iota activity. Pol iota fluorescent replication assay, 10 min. Potency, µM (top dose mostly 115 µM), hits mostly inhibitors. 390,000 compounds, 1% hits
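Fluorescent replication assay read twice, at 0 min and 10 min after adding 50 nM (final) substrate. Enzyme (10 nM) and compounds were first incubated 15 min at room temperature; enzyme-free buffer wells were negative controls.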
POLB inh = blocks human DNA polymerase beta activity | P06746 | Pol beta primer extension/strand displacement, fluorescence kinetic | Potency, µM (series often up to 114 µM), usual class: inhibitors | 340,000 compounds, 1.3% hits | AID 485314
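Kinetic readout of DNA synthesis with strand displacement by Pol beta. Compound and 10 nM enzyme sit 15 min at room temperature; 50 nM substrate starts the reaction, read immediately and at 10 min.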
KAT2A inh = blocks human GCN5L2 histone acetyltransferase | Potency, µM (doses to about 58.9 µM), hits mostly inhibitors | GCN5L2 HAT assay, ThioGlo1 CoA-SH fluorescence | 390,000 compounds, 0.21% hits | AID 504327 | Q92830
Target sequence (Q92830 whole entry, looked up): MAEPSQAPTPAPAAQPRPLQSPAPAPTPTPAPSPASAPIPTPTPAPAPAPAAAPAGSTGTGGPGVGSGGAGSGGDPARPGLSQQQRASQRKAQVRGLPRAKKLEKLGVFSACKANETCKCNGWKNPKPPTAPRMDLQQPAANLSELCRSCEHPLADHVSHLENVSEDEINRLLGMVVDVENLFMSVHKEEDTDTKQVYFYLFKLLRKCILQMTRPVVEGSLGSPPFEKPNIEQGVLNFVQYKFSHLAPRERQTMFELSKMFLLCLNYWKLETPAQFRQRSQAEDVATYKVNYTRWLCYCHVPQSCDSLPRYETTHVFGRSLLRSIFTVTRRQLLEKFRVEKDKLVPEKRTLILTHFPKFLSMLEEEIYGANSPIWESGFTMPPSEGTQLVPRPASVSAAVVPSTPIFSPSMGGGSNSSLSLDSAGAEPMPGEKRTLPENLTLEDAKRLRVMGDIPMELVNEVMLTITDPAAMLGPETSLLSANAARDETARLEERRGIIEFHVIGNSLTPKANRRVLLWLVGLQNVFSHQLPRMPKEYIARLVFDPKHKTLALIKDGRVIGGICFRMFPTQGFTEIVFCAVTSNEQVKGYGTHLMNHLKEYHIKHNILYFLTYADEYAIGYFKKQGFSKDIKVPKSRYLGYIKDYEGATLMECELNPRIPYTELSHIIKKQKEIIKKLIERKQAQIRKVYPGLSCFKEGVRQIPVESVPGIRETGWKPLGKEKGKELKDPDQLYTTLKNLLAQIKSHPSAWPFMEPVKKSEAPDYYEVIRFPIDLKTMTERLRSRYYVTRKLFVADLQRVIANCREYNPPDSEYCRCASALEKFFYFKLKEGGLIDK
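GCN5L2 (20 nM) in 50mM HEPES pH 7.5, 0.1mM EDTA, 0.01% Tween-20 preincubated 15 min with compounds at room temperature. Reaction started with H3(1-25) 75uM, acetyl-CoA 70uM, ThioGlo1 50uM; CoA-thiol fluorescence (Ex340/Em540) read at 0 and 20 min.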
GLS inhibitor = inhibitors of human glutaminase (GLS). O94925. GLS enzymatic activity, qHTS titration. Potency, µM (doses to about 45.5 µM), usual class: inhibitors. 410,000 compounds, 0.21% hits
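Two-point fluorescence kinetic (t0, 30 min RT) for hKGA; glutamate detected via glutamate oxidase–HRP–Amplex Red. Substrate: 1 mM L-glutamine solution; buffer 45 mM KH2PO4, pH 8.2.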
Pol eta inh = blocks human DNA polymerase eta activity | Potency, µM (highest dose often 114 µM), hits mostly inhibitors | 390,000 compounds, 1.2% hits | AID 588591 | Q9Y253 | recombinant Pol eta, fluorescent DNA replication assay
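Pol eta at 10 nM preincubated with compounds 15 min at room temperature; reaction started with fluorescent substrate (50 nM final) and read kinetically at 0 and 10 min.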
Each line names hits and unclear results; the compound was inactive in the other large screens; ! = not active in a repeat. An excerpt weighted towards active compounds, which were near 2.4% of everything screened. Calls follow the shape of the dose curve; as a rule, active = well fitted inhibition curve with a large enough effect; inconclusive = small, poorly fitted or top-dose-only effect, or another doubt; inactive = no such curve, though single readings can be large or run the other way.

COC(=O)c1c(C)sc(-c2c(-c3ccc4c(c3)OCCO4)[nH]c3c2c(=O)n(C)c(=O)n3C)c1O	none (no result: Pol eta inh)
Cc1ccc(NC(=O)/C(C#N)=C(\N)C(Cl)(Cl)Cl)nc1	Pol eta inh 45µM
CC(=O)O[C@H]1C[C@@H]2CC[C@@H]3[C@H](CC[C@]4(C)[C@H](OC(C)=O)[C@@H](N5CC[N+](C)(C)CC5)C[C@@H]34)[C@@]2(C)C[C@@H]1N1CC[N+](C)(C)CC1	none (no result: POLK inh, POLI inh, POLB inh, KAT2A inh, Pol eta inh)
CNS(=O)(=O)c1cn(CC(=O)Nc2ccc(C(C)=O)cc2)cc1S(=O)(=O)NC	POLI inh inconclusive, POLB inh inconclusive
COc1ccc(-c2noc(COc3cc(C)ccc3C)n2)cc1OC	none
CNCC(=O)NCC(=O)N[C@@H](Cc1ccccc1)C(=O)N[C@@H](CC(C)C)C(=O)O	none (no result: POLI inh, POLB inh, GLS inhibitor, Pol eta inh)
COc1ccc(/C=N/Nc2ncnc3c2[nH]c2ccc(C)cc23)c(OC)c1OC	Pol eta inh 25.1µM
CCC(=O)NCCc1c[nH]c2ccccc12	none (no result: KAT2A inh)
COc1cc2c(cc1OC)C1O[C@](CCCCN3C(=O)c4ccccc4C3=O)(C2)Oc2c1c(=O)oc1ccc(F)cc21	POLB inh 3.55µM, KAT2A inh inconclusive (no result: POLK inh, POLI inh, GLS inhibitor, Pol eta inh)
NC1(C(=O)O)CCc2cc(P(=O)(O)O)ccc21 (stereo unspecified)	none (no result: POLI inh, POLB inh, GLS inhibitor, Pol eta inh)
Cc1ccccc1-c1nnc(SCC(=O)N(C)C2CCCCC2)o1	POLK inh inconclusive, POLI inh inconclusive (no result: Pol eta inh)
O=c1ccc2ccccc2[nH]1	none (no result: POLI inh, POLB inh, GLS inhibitor, Pol eta inh)
O=S(=O)(c1ccc(-c2ccon2)s1)N1CCN(c2ccncc2)CC1	POLI inh 40µM
COc1cccc(NC(=O)C(Cc2ccccc2)N2Cc3ccccc3C2=O)c1 (stereo unspecified)	none
CCOc1ccc(Oc2ccccc2NS(=O)(=O)c2ccc(CCC(=O)O)cc2)cc1	Pol eta inh 35.5µM (no result: POLB inh)
Cc1ccc2scc(N3CCN(c4ccccc4)CC3)c(=O)c2c1	none
CCCc1nnc(SCc2cc(=O)c3c(C)cc(C)cc3[nH]2)n1C	none
CC(=O)c1ccc(N2CCN(C(=O)C3CCC3)CC2)cc1	none
Cn1ncc(S(=O)(=O)Cc2ccccc2)c(Cl)c1=O	KAT2A inh inconclusive, GLS inhibitor 11.2µM
O=C(Nc1cccc(C(=O)O)c1)/C(=C/c1ccc([N+](=O)[O-])cc1)NC(=O)c1ccccc1	none
CCC(=O)OC1CCC2C3CCc4cc(O)ccc4C3CCC12C (stereo unspecified)	none (no result: POLK inh, POLI inh, POLB inh, KAT2A inh, Pol eta inh)
COC(=O)c1c(C)sc(-c2c(-c3ccc4c(c3)OCCO4)[nH]c3[nH]c(=O)[nH]c(=O)c23)c1O	POLK inh inconclusive, POLI inh inconclusive, POLB inh 40µM (no result: Pol eta inh)
CC1(C)Cc2c(cnn2-c2ccc(F)cc2)C(NC(=O)C2=NNC(=O)CC2)C1 (stereo unspecified)	GLS inhibitor 16µM
CC(Sc1ccsc1[N+](=O)[O-])C(=O)NCc1ccco1 (stereo unspecified)	POLK inh inconclusive, POLI inh inconclusive, POLB inh 22.4µM, Pol eta inh 39.8µM
CSc1ccc(C2NC(=O)c3c(sc4c3CCN(C)C4)N2)cc1 (stereo unspecified)	GLS inhibitor inconclusive
C[C@H]1NCc2cc(-c3ccc4c(=O)c(C(=O)O)cn(C5CC5)c4c3OC(F)F)ccc21	GLS inhibitor 13µM (no result: POLK inh, POLI inh, POLB inh, KAT2A inh, Pol eta inh)
Oc1ccc(/C=N/N2CCCCC2)c(O)c1O	POLK inh inconclusive, POLI inh inconclusive, POLB inh 35µM
CCN(CC)/[N+]([O-])=N/OCOC(=O)C(C)c1ccc(CC(C)C)cc1 (stereo unspecified)	none (no result: POLB inh, KAT2A inh, GLS inhibitor, Pol eta inh)
O=C1CC(NC2CCN(C(=O)c3cccc(F)c3)CC2)C(=O)N1 (stereo unspecified)	GLS inhibitor 11µM
Cc1sc2nc(CSC(C)C(=O)Nc3cc(S(C)(=O)=O)ccc3Cl)[nH]c(=O)c2c1C (stereo unspecified)	POLK inh inconclusive, POLI inh inconclusive, Pol eta inh 31.6µM (no result: POLB inh)
O=C(O)C1CCN(C(=O)CCc2ccccc2)CC1	POLB inh 50µM
COc1ccc(/C=C2\SC(=S)N(CCC(=O)Nc3ccc(C(=O)O)cc3)C2=O)cc1OC	POLB inh inconclusive, GLS inhibitor inconclusive, Pol eta inh 32µM
COC(=O)c1c(-c2cccs2)csc1NC(=O)c1cc(OC)c(OC)c(OC)c1	KAT2A inh 25.1µM
NNC(=O)c1cc(O)c(O)c(O)c1	POLK inh 56.2µM, POLI inh inconclusive, POLB inh 3.16µM
O=C(NCCc1c[nH]c2ccccc12)OCCSS(=O)(=O)O	POLI inh 25µM
O=c1c(S(=O)(=O)c2ccccc2)cn(Cc2ccc(F)cc2)c2cc(N3CCOCC3)c(F)cc12	none
Cc1nc(NCC(=O)c2c[nH]c3ccccc23)sc1C	none (no result: POLB inh, KAT2A inh, GLS inhibitor, Pol eta inh)
COc1ccc(OC)c2sc(NC(=O)c3cccc(N4C(=O)CCC4=O)c3)nc12	POLI inh 28µM, POLB inh inconclusive, Pol eta inh inconclusive
COc1ccc(/C=N/Nc2nc(Nc3ccccc3)nc(N3CCCCC3)n2)c(OC)c1	none
Cc1cc(C)n(C(C)CC(=O)N2CCc3ccccc32)n1 (stereo unspecified)	none
CC(C)(C)n1ncc2c(=O)n(Cc3ccc(Cl)cc3F)cnc21	none (no result: POLB inh, KAT2A inh, GLS inhibitor, Pol eta inh)
COc1ccc(-c2cc(C(=O)Oc3ccc(C)c(C)c3)c3ccccc3n2)cc1	none
O=C(O)CCn1cnc2onc(-c3ccccc3Cl)c2c1=O	POLB inh 22µM
NC(=O)C[C@H]1NC(=O)[C@H](CCC(=O)O)NC(=O)c2cc([N+](=O)[O-])cc(I)c2NCCC[C@@H](C(N)=O)NC1=O	POLK inh inconclusive, POLI inh inconclusive, Pol eta inh 35.5µM
CCOC(=O)c1cc(S(=O)(=O)NCc2ccc(OC)cc2)[nH]n1	none
C=C1C=C(C(F)F)n2ncc(C(=O)Nc3ccc(N(CC)CC)cc3)c2N1	none (no result: POLB inh, KAT2A inh, GLS inhibitor, Pol eta inh)
CCn1c(/C=C/c2ccc(O)cc2)nc2ccccc2c1=O	none
Cn1c(=O)c(NCCc2ccccc2)c2c3c(cccc31)C(=O)c1ccccc1-2	POLK inh inconclusive, POLI inh inconclusive, POLB inh 14µM, Pol eta inh inconclusive
Cc1ccccc1C(=O)O/N=C(\N)c1ccc([N+](=O)[O-])cc1	none
O=C(C1=C(O)C(=O)N(c2nc3ccc(Cl)cc3s2)C1c1ccco1)c1ccco1 (stereo unspecified)	POLK inh 40µM, POLI inh 7.9µM, KAT2A inh inconclusive, GLS inhibitor 18µM, Pol eta inh 20µM (no result: POLB inh)
COc1ccc(CCC(=O)NCc2nc3cccnc3n2Cc2ccc(F)cc2)cc1	none
Cn1c(SCC(=O)c2ccccc2)nnc1-c1ccncc1	none
Cc1ccc(NC(=O)C(C)OC(=O)c2ccc(Cl)nc2)cc1S(=O)(=O)N1CCOCC1 (stereo unspecified)	POLI inh inconclusive, KAT2A inh inconclusive, Pol eta inh 20µM (no result: POLB inh)
O=C1CSC(=S)N1/N=C/c1cc(Br)c(O)c(Br)c1	POLK inh 15.8µM, POLI inh 14.1µM, POLB inh 20µM, GLS inhibitor inconclusive, Pol eta inh 11.2µM

From PubChem
